The values that follow come from PMC11995724, “Antibiotic target discovery by integrated phenotypic and activity-based profiling of electrophilic fragments” (Cell chemical biology, 2025).

Out of some 3,200 compounds screened, about 75 (2%) showed an effect of 50% or more. The sample as a whole holds a higher share of strong results than the screen did.

The assay deals with T1, S. aureus MSSA476.
T1 construct: MSSA476
More on the design: species or system S. aureus MSSA476 (TSB) or V. cholerae SAD30 (LB); 384-well bacterial growth screen at 25 uM, OD600 relative to DMSO control. Particulars: relative growth, OD600, TSB; 25 µM; inhibitor.
With `O=C(CCl)N1N=C(c2cccs2)CC1c1cccs1` (stereo not shown) [4-O18, 1-[3,5-bis(thiophen-2-yl)-4,5-dihydro-1H-pyrazol-1-yl]-2-chloroethan-1-one], the “% of control remaining” value turned out to be 105.193%.

`C=CC(=O)N(C)c1ccccc1C(=O)NC` [2-O18, N-methyl-2-(N-methylprop-2-enamido)benzamide]: the “% of control remaining” value was found to be 115.231%. For `O=C(CCl)NCCS(=O)(=O)N1CCc2ccccc21` [6-H04, 2-chloro-N-[2-(2,3-dihydro-1H-indole-1-sulfonyl)ethyl]acetamide], the “% of control remaining” value is on record as 86.0488%. The value for `N#CC(=Cc1ccc([N+](=O)[O-])c(Cl)c1)C(=O)NC1CCCCC1` [8-B08, 3-(3-chloro-4-nitrophenyl)-2-cyano-N-cyclohexylprop-2-enamide] was 29.8755%; that for `CC(Cl)C(=O)C=C1N(C)c2ccccc2C1(C)C` (stereo not shown) [10-J22, 3-chloro-1-(1,3,3-trimethyl-2,3-dihydro-1H-indol-2-ylidene)butan-2-one] was 134.063%; that for `CCOc1ccc(C=C(C#N)C(=O)Nc2cccc3ncccc23)cc1` [8-A07, 2-cyano-3-(4-ethoxyphenyl)-N-(quinolin-5-yl)prop-2-enamide] was 131.452%. Turning to `C=CC(=O)NCCc1ccccc1OC` [2-O03, N-[2-(2-methoxyphenyl)ethyl]prop-2-enamide], the “% of control remaining” value was determined as 95.7354%.

Turning to `C=CC(=O)N1CCC(n2nc(C)nc2O)CC1` [3-P21, 1-[4-(5-hydroxy-3-methyl-1H-1,2,4-triazol-1-yl)piperidin-1-yl]prop-2-en-1-one], the “% of control remaining” value was determined as 126.077%. Regarding `Cc1cc(C(=O)CCl)c(C)n1-c1ccc(OC(F)F)c(Cl)c1` [10-K04, 2-chloro-1-{1-[3-chloro-4-(difluoromethoxy)phenyl]-2,5-dimethyl-1H-pyrrol-3-yl}ethan-1-one], the “% of control remaining” value was determined as 0%.

Regarding `C=CC(=O)Nc1cc(NC(=O)C2CCC2)ccc1F` [2-E10, N-[4-fluoro-3-(prop-2-enamido)phenyl]cyclobutanecarboxamide], the “% of control remaining” value is 111.749%.

As to `C=CC(=O)N(CC)Cc1cn(C)nn1` [2-O09, N-ethyl-N-[(1-methyl-1H-1,2,3-triazol-4-yl)methyl]prop-2-enamide], the “% of control remaining” value stood at 106.527%. For the molecule `C=CC(=O)N(C)Cc1cn(C)nc1C(C)C` [3-F15, N-methyl-N-{[1-methyl-3-(propan-2-yl)-1H-pyrazol-4-yl]methyl}prop-2-enamide], the “% of control remaining” value is on record as 119.808%. Consider `O=C1C=CC(=O)N1c1ccc(F)c(Cl)c1` [10-D15, 1-(3-chloro-4-fluorophenyl)-2,5-dihydro-1H-pyrrole-2,5-dione], for which the “% of control remaining” value amounted to 109.688%. With `O=C1C=CC(=O)N1c1ccc2ccccc2c1` [10-D07, 1-(naphthalen-2-yl)-2,5-dihydro-1H-pyrrole-2,5-dione], the “% of control remaining” value was determined as 3.125%. For `C=CC(=O)NCc1ncoc1C(F)(F)F` [3-E18, N-{[5-(trifluoromethyl)-1,3-oxazol-4-yl]methyl}prop-2-enamide] the value was 106.922%; for `CC(C)OC(=O)c1ccc(NC(=O)C(C)Cl)cc1` (stereo not shown) [4-K08, propan-2-yl 4-(2-chloropropanamido)benzoate], 110.148%; for `NC(=O)CCc1ccc(C(=O)CCl)cc1` [10-I03, 3-[4-(2-chloroacetyl)phenyl]propanamide], 108.125%. Consider `Cl.O=C(CCl)NC1CCN(Cc2ccccc2)CC1` [5-E19, N-(1-benzylpiperidin-4-yl)-2-chloroacetamide hydrochloride], for which the “% of control remaining” value was determined as 109.654%. Regarding `O=C1C=CC(=O)N1c1ccc(Oc2ccccc2)cc1` [10-F17, 1-(4-phenoxyphenyl)-2,5-dihydro-1H-pyrrole-2,5-dione], the “% of control remaining” value is given as 36.875%. For `CC(C)CC(=O)Nc1ccc(C(=O)CCl)cc1` [10-N06, N-[4-(2-chloroacetyl)phenyl]-3-methylbutanamide] the value was 1.25%; for `O=C(CCl)N[C@H](CO)Cc1ccccc1` [6-G20, 2-chloro-N-[(2S)-1-hydroxy-3-phenylpropan-2-yl]acetamide], 109.61%.

For the molecule `CS(=O)(=O)c1ccc(C(=O)CCl)cc1` [10-I13, 2-chloro-1-(4-methanesulfonylphenyl)ethan-1-one], the “% of control remaining” value is 83.125%.

For the molecule `O=C1C=CC(=O)N1c1cccc(O)c1` [10-O07, 1-(3-hydroxyphenyl)-2,5-dihydro-1H-pyrrole-2,5-dione], the “% of control remaining” value is 125.313%.

Consider `C=CC(=O)NC1CCCN(C(=O)CCC(F)(F)F)C1` (stereo not drawn) [1-B03, N-[1-(4,4,4-trifluorobutanoyl)piperidin-3-yl]prop-2-enamide], for which the “% of control remaining” value is 102.681%. In the case of `CC1CCN(C(=O)CCl)c2cc(Cl)ccc2S1` (stereo not shown) [4-G16, 2-chloro-1-(7-chloro-2-methyl-2,3,4,5-tetrahydro-1,5-benzothiazepin-5-yl)ethan-1-one], the “% of control remaining” value is reported as 93.3778%. As for `CC(=O)c1ccc(NC(=O)CCl)cc1` [4-G07, N-(4-acetylphenyl)-2-chloroacetamide], the “% of control remaining” value was determined as 93.7589%.

As for `O=C1C=CC(=O)N1c1ccccc1F` [10-D17, 1-(2-fluorophenyl)-2,5-dihydro-1H-pyrrole-2,5-dione], the “% of control remaining” value is on record as 118.75%.

As to `Cn1c(=O)oc2cc(C(=O)CCl)ccc21` [10-F07, 6-(2-chloroacetyl)-3-methyl-2,3-dihydro-1,3-benzoxazol-2-one], the “% of control remaining” value is reported as 93.125%. As for `C=CC(=O)N1CCCN(C(=O)c2ccc(OC)cc2)CC1` [3-A21, 1-[4-(4-methoxybenzoyl)-1,4-diazepan-1-yl]prop-2-en-1-one], the “% of control remaining” value is listed as 128.864%. Turning to `N#CC(=Cc1c(F)c(F)c(F)c(F)c1F)C(=O)NC1CCCCC1` [8-O15, 2-cyano-N-cyclohexyl-3-(2,3,4,5,6-pentafluorophenyl)prop-2-enamide], the “% of control remaining” value was found to be 32.5311%.

For the molecule `C=CC(=O)NC1CCN(c2nnnn2C)CC1` [3-G06, N-[1-(1-methyl-1H-1,2,3,4-tetrazol-5-yl)piperidin-4-yl]prop-2-enamide], the “% of control remaining” value amounted to 85.677%. Regarding `O=C(CCl)c1cn(-c2ccc(F)cc2)nn1` [10-F05], the “% of control remaining” value is 0%.

For the molecule `COc1ccccc1NC(=O)C(C#N)=Cc1ccc(C)s1` [8-B15, 2-cyano-N-(2-methoxyphenyl)-3-(5-methylthiophen-2-yl)prop-2-enamide], the “% of control remaining” value was 118.838%. With `O=C(CCl)N(Cc1ccc(F)cc1)C1CCCCC1` [4-I13, 2-chloro-N-cyclohexyl-N-[(4-fluorophenyl)methyl]acetamide], the “% of control remaining” value is on record as 87.6608%. Take `C=CCNC(=O)C(C#N)=Cc1sccc1C` [9-P07, 2-cyano-3-(3-methylthiophen-2-yl)-N-(prop-2-en-1-yl)prop-2-enamide]: the “% of control remaining” value turned out to be 115.955%.

Turning to `C=CC(=O)Nc1cc(-c2ccco2)nn1C(C)(C)C` [1-K19, N-[1-tert-butyl-3-(furan-2-yl)-1H-pyrazol-5-yl]prop-2-enamide], the “% of control remaining” value was 129.407%. As for `Cc1cccc(-n2cc(C(=O)CCl)nn2)c1` [10-L07], the “% of control remaining” value is recorded as 0%. The value for `CC(C)C(=O)Nc1ccc(C(=O)C(C)Cl)cc1` (stereo not shown) [10-E08, N-[4-(2-chloropropanoyl)phenyl]-2-methylpropanamide] was 106.875%; that for `C=CC(=O)NCC1=NOCC1` [3-G16, N-[(4,5-dihydro-1,2-oxazol-3-yl)methyl]prop-2-enamide] was 95.7771%. Take `Cc1ccc(C2CC(c3cccs3)=NN2C(=O)CCl)cc1` (stereo not shown) [4-I22, 2-chloro-1-[5-(4-methylphenyl)-3-(thiophen-2-yl)-4,5-dihydro-1H-pyrazol-1-yl]ethan-1-one]: the “% of control remaining” value is listed as 118.533%. For the molecule `C=CC(=O)N1CCN(Cc2cc(=O)n3ccsc3n2)CC1` [3-F22, 7-{[4-(prop-2-enoyl)piperazin-1-yl]methyl}-5H-[1,3]thiazolo[3,2-a]pyrimidin-5-one], the “% of control remaining” value is listed as 101.698%. With `CN(C(=O)CCl)C(c1ccc(Cl)cc1)C(F)(F)F` (stereo not shown) [7-J16, 2-chloro-N-[1-(4-chlorophenyl)-2,2,2-trifluoroethyl]-N-methylacetamide], the “% of control remaining” value came out at 101.413%.

Consider `CCC(=O)Nc1ccc(C(=O)CCl)cc1` [10-C03, N-[4-(2-chloroacetyl)phenyl]propanamide], for which the “% of control remaining” value is on record as 1.5625%. On to `COCC(C)NC(=O)C(C#N)=Cc1cccc(F)c1F` (stereo not shown) [9-F09, 2-cyano-3-(2,3-difluorophenyl)-N-(1-methoxypropan-2-yl)prop-2-enamide], for which the “% of control remaining” value came out at 101.873%. Turning to `CC(Cl)C(=O)N[C@@H]1CCc2c(C#N)cccc21` (stereo partly drawn) [6-P14, 2-chloro-N-[(1R)-4-cyano-2,3-dihydro-1H-inden-1-yl]propanamide], the “% of control remaining” value was 122.927%.

Take `C=CC(=O)N1C[C@H](NC(C)=O)[C@@H](c2ccnn2C)C1` (racemic) [2-M16, rac-N-[(3R,4S)-4-(1-methyl-1H-pyrazol-5-yl)-1-(prop-2-enoyl)pyrrolidin-3-yl]acetamide]: the “% of control remaining” value is recorded as 90.5135%. The value for `N#CC(=Cc1cc(F)ccc1F)C(=O)Nc1cc(Cl)ccc1Cl` [8-A12, 2-cyano-N-(2,5-dichlorophenyl)-3-(2,5-difluorophenyl)prop-2-enamide] was 131.12%. On to `CS(=O)(=O)N1CCc2cc(C(=O)CCl)ccc21` [10-B19, 2-chloro-1-(1-methanesulfonyl-2,3-dihydro-1H-indol-5-yl)ethan-1-one], for which the “% of control remaining” value worked out at 0.3125%. Regarding `CN(C)c1ccc(C=C(C#N)C(=O)N2CCC2)cc1` [9-A14, 2-(azetidine-1-carbonyl)-3-[4-(dimethylamino)phenyl]prop-2-enenitrile], the “% of control remaining” value stood at 86.8914%.
